Screening results from PubChem.
PLK1 PBD inh – blocks phosphopeptide binding to human PLK1 polo-box domain; Potency, µM, without a hit: max response, negative = inhibition, actives largely listed as inhibitors; AID 720504; P53350; 360,000 tested, 2.8% active; Plk1 PBD binding of FITC phosphopeptide, fluorescence polarization; note: series mostly up to about 57 µM; nearly all actives have a fitted effect of over 65% in size
VP16 counter – counter-screen for ROR gamma inhibitors: Gal4-VP16 reporter; Drosophila S2 Gal4-VP16 UAS-luciferase, luminescence, 20 h; Potency, µM (doses to about 53.6 µM), for the others: at the highest dose activity, negative = inhibition, most hits filed as inhibitors; 310,000 tested, 3.5% active; AID 2546;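 note: Gal4-VP16 expression switched on by copper sulfate through the metallothionein promoter; nearly all actives have a fitted effect of over 50% in size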
ALDH1A1 inh – inhibitors of human aldehyde dehydrogenase 1A1; P00352; AID 1030; Purified ALDH1A1, NADH fluorescence, propionaldehyde substrate; Potency, µM (doses to about 75.3 µM), without a hit: at the top dose activity, negative = inhibition, usual class: inhibitors; 220,000 tested, 7.3% active; active = well fitted inhibition curve with a large enough effect, not every such curve was filed as active; inconclusive = small, poorly fitted or top-dose-only effect, or another doubt; inactive = no such curve, though single readings can be large or run the other way;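 note: plate controls were no enzyme wells and a reference inhibitor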
RORg inh – ROR gamma (mouse) transcription inhibition | P51450 | Drosophila S2 Gal4-RORgamma UAS-luciferase reporter, 20 h | Potency, µM (top dose mostly 53.6 µM), for the others: at the top dose activity change, negative = inhibition, hits mostly inhibitors | 310,000 tested, 5.4% active; note: nearly all actives have a fitted effect of over 60% in size
Target sequence (P51450 whole entry, looked up, the tested form may be a part): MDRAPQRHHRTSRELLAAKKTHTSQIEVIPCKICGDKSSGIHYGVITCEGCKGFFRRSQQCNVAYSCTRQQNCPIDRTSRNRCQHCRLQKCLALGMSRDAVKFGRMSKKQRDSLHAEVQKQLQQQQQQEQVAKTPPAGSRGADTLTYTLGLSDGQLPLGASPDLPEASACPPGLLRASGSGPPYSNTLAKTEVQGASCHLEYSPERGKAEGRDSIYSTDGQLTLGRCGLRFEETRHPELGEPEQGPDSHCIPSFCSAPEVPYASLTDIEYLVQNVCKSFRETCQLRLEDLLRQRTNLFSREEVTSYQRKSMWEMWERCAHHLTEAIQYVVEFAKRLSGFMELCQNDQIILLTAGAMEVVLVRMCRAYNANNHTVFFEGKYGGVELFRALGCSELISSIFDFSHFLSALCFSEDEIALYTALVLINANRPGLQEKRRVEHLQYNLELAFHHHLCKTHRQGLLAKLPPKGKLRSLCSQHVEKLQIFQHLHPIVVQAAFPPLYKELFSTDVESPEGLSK
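Schneider cells (Drosophila), stable Gal4 DBD–ROR gamma + UAS-luc; 1 hr cmpd preincubation; Cu2+ induction 700 uM final; 20 hr ambient; luminescence.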
Sfp PPTase inh – Sfp phosphopantetheinyl transferase inhibition. Biochemical Sfp PPTase activity, qHTS. Potency, µM, without a hit: largest response in the series, negative = inhibition, actives largely listed as inhibitors. 310,000 tested, 3.5% active. AID 1490;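 note: the enzyme is Sfp with the accession as filed and its product quenches rhodamine fluorescence; 0% = enzyme reaction without inhibitor and -100% = no enzyme wells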
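Fluorescence-quenching assay with 15 nM Sfp, 5 uM rhodamine-CoA and 12.5 uM BHQ-2-labelled ybbR peptide in pH 7.6 Hepes/MgCl2 buffer. Enzyme was pre-incubated with compound for 15 min at room temperature. Rate was taken from the 30-min fluorescence change (525/598 nm).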
* marks the source's active call; other numbers are inactive results; [ ] = remark or other dose. Rows were chosen to be rich in hits. Some 12% of all compounds tested hit in one or more screens of this group. Unless noted, calls come from the whole dose curve; as a rule, active = well fitted curve in the direction sought with a large enough effect; inconclusive = small, poorly fitted or top-dose-only effect, or another doubt; inactive = no such curve, though single readings can be large; an effect the other way counts as inactive or inconclusive. Unless noted, % is set by controls: 0 for no effect and ±100 for the full control effect; potency is the fitted concentration of half-maximal effect.

Results for COc1ccc(Cc2n[nH]c(=S)o2)cc1 ?
PLK1 PBD inh: -20.6%; VP16 counter: -1.7%; ALDH1A1 inh: inconclusive; RORg inh: 9.3%; Sfp PPTase inh: -12.4%

Results for COC(=O)CC1C(=O)NCCN1C(=S)Nc1cc(C)cc(C)c1 (centres undefined) ?
PLK1 PBD inh: -3.3%; VP16 counter: -2.6%; ALDH1A1 inh: -9.8%; RORg inh: inconclusive; Sfp PPTase inh: -1.7%

How did COc1ccc2c(c1)OC(=O)CC2c1ccccc1C (centres undefined) do in these assays?
VP16 counter: -2.3%[96.6 µM]; ALDH1A1 inh: -6.6%[120 µM]; RORg inh: -11.4%[96.6 µM]; Sfp PPTase inh: -3.1%

Results for Clc1ccc(CN2C3=NCCN3c3ccccc32)cc1Cl ?
PLK1 PBD inh: -8.2%; VP16 counter: -15.9%; ALDH1A1 inh: 1.2%; RORg inh: 17.8µM*; Sfp PPTase inh: 1.4%

What do the screens show for `COC(=O)[C@@]12C[C@@H](CC(=O)NCc3cccc(C(F)(F)F)c3)C(=O)N(Cc3ccc4c(c3)OCO4)C1=CCC(C)(C)C2`?
PLK1 PBD inh: -6.4%

What do the screens show for `COC(=O)c1sccc1NC(=O)CSc1ccccc1NS(=O)(=O)c1ccc(Cl)cc1`?
PLK1 PBD inh: -16.7%; VP16 counter: -1.8%; ALDH1A1 inh: 12.6µM*; RORg inh: 38.3%; Sfp PPTase inh: 14.4%

How did Cc1ccccc1Nc1nc(Nc2ccccc2C)nc(SC2=NCCS2)n1 do in these assays?
PLK1 PBD inh: -11.9%; VP16 counter: 7.08µM*; ALDH1A1 inh: 0.1%; RORg inh: 6.31µM*; Sfp PPTase inh: 16.3%

How did COC(=O)N1C(=O)[C@](c2ccccc2)(C(C)C)N1C(=O)OC do in these assays?
PLK1 PBD inh: inconclusive; VP16 counter: inconclusive; RORg inh: -45.0%; Sfp PPTase inh: -1.5%

Results for Cc1[nH]n(-c2cccc3ccccc23)c(=O)c1/C=N/c1sc2c(c1C#N)CCC2 ?
PLK1 PBD inh: inconclusive; VP16 counter: -0.4%; ALDH1A1 inh: 5.01µM*; RORg inh: -11.5%; Sfp PPTase inh: 79.4µM*

What do the screens show for `C=C1CCC[C@]2(C)C[C@H]3OC(=O)[C@H](CNCCc4ccccc4OC)C3CC12` (some centres undefined)?
VP16 counter: inconclusive; ALDH1A1 inh: 8.91µM*; RORg inh: inconclusive; Sfp PPTase inh: 56.2µM*

What do the screens show for `O=c1c(C=NCc2cccnc2)c(C(F)(F)F)[nH]n1-c1nc2ccccc2s1`?
PLK1 PBD inh: -18.9%; VP16 counter: -11.9%; ALDH1A1 inh: -7.7%; RORg inh: 0.7%; Sfp PPTase inh: 18.6%

How did N#C/C(=C\c1ccc([N+](=O)[O-])o1)C(=O)Nc1ccc(F)cc1 do in these assays?
PLK1 PBD inh: inconclusive; VP16 counter: inconclusive; ALDH1A1 inh: 11.2µM*; RORg inh: inconclusive; Sfp PPTase inh: 39.8µM*

How did Cc1ccsc1/C=C1/SC(N2CC(C)OC(C)C2)=NC1=O (centres undefined) do in these assays?
PLK1 PBD inh: 29.9µM*; VP16 counter: 5.6%; ALDH1A1 inh: 11.2µM*; RORg inh: 31.3%; Sfp PPTase inh: 56.2µM*

What do the screens show for `Cc1nn(CC#N)c(=O)n1-c1ccccc1F`?
PLK1 PBD inh: 3.0%; VP16 counter: 3.5%; ALDH1A1 inh: 25.8%; RORg inh: 10µM*; Sfp PPTase inh: 10.8%

What do the screens show for `CC(=NO)C1(C)CC=CCC1CO` (centres undefined)?
PLK1 PBD inh: -1.5%

Results for O=C(c1nc2ccc([N+](=O)[O-])cc2[nH]c1=O)[C@@H](O)c1ccc2c(c1)OCO2 ?
ALDH1A1 inh: 1.6%[13.5 µM]

How did COc1ccc2c(=O)c3c(=O)n(Cc4ccco4)c(-c4ccco4)nc3oc2c1 do in these assays?
PLK1 PBD inh: inconclusive; VP16 counter: 2.4%; ALDH1A1 inh: inconclusive; RORg inh: -6.6%; Sfp PPTase inh: inconclusive

What do the screens show for `O=C(COC(=O)C1CCN(S(=O)(=O)c2cccc3cccnc23)CC1)c1ccc([N+](=O)[O-])cc1`?
PLK1 PBD inh: -2.5%; VP16 counter: inconclusive; ALDH1A1 inh: 6.31µM*; RORg inh: -8.0%; Sfp PPTase inh: 8.0%

How did CC1(CC(=O)N/N=C/c2ccc(-c3ccc(Cl)cc3)o2)OCCO1 do in these assays?
PLK1 PBD inh: -5.5%; VP16 counter: -14.9%; ALDH1A1 inh: -9.7%; RORg inh: inconclusive; Sfp PPTase inh: 2.0%

Results for COC(=O)c1cc(OC)c(OC)cc1NC(=O)CCCCCN1C(=O)CCC1=O ?
PLK1 PBD inh: 29.9µM*; VP16 counter: 14.9%; ALDH1A1 inh: -11.7%; RORg inh: 5.5%; Sfp PPTase inh: 7.6%
